Screening results from PubChem BioAssay.
HEK293 tox = kills HEK 293 cells. HEK 293 viability, ATP luminescence (CellTiter-Glo), 48-72 h. Potency, µM (highest dose often 115 µM), without a hit: at the highest dose activity change, negative = cytotoxicity, hits mostly inhibitors. 6.6% of 94,000 active; further: nearly all actives have a fitted effect of over 60% in size
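HEK 293 cells seeded at 250 cells/well were exposed to compound for 48 or 72 hr at 37 degree Celsius. Viability taken as ATP content by CellTiter-Glo luminescence.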
hNpr1 antagonist = antagonists of human natriuretic peptide receptor Npr1 | Potency, µM (series often up to 46.3 µM), inactives show at the top dose activity change, negative = inhibition, usual class: inhibitors | 1.6% of 76,000 active | P16066 | HEK293 hNpr1 GloSensor cGMP, ANP-stimulated luminescence | AID 1347048; calls by dose curve; further: nearly all actives have a fitted effect of over 60% in size
Target sequence (P16066 whole entry, looked up): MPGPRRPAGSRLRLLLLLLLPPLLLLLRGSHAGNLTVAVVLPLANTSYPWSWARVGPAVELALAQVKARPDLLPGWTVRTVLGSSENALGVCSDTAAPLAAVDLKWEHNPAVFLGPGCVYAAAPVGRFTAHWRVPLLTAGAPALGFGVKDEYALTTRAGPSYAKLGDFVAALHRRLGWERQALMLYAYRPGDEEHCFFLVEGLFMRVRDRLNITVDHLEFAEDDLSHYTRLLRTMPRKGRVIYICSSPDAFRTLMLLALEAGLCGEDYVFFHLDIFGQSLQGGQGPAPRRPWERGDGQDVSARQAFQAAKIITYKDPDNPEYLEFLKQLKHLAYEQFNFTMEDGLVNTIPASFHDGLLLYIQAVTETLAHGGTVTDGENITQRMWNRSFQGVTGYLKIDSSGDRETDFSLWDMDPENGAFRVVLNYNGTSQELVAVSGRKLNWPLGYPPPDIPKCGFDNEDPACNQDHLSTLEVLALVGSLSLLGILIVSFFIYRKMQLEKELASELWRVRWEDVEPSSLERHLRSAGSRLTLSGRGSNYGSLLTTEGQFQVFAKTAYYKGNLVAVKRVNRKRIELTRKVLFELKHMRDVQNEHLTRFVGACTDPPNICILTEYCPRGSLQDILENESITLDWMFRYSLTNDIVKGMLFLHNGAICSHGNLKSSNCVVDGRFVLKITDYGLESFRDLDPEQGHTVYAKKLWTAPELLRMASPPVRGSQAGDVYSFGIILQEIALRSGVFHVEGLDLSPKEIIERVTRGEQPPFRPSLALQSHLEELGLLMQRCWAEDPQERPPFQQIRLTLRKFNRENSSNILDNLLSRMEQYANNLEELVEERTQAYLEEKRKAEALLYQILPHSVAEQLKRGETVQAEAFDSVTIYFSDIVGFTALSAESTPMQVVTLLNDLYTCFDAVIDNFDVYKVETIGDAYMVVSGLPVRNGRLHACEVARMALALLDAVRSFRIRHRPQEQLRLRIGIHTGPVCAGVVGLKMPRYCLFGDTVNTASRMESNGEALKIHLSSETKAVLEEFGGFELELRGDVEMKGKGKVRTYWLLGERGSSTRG
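Compound pre-incubated 30 min at room temperature on GloSensor-loaded HEK293 cells stably carrying hNpr1 and the pGS-40F cGMP biosensor. Stimulation uses hNppA at 0.1 nM final; luminescence is taken at baseline and 20 min post-agonist.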
Luciferase inh = inhibitors of firefly (Photinus pyralis) luciferase; P08659; purified P. pyralis luciferase, luminescence, biochemical; Potency, µM (series often up to 115 µM), most hits filed as inhibitors; 2.5% of 76,000 active; AID 1347043; further: nearly all actives have a fitted effect of over 65% in size
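Purified 10nM P. pyralis luciferase with 10uM D-luciferin and 10uM ATP in 50mM Tris acetate pH 7.5, 10mM Mg acetate, 0.01% Tween-20, 0.05% BSA. qHTS titration; luminescence read by CCD imager.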
3T3 cytotox = kills NIH 3T3 cells | NIH 3T3 viability, CellTiter-Glo ATP luminescence, 48-72 h | Potency, µM (highest dose often 96.7 µM), for the others: top-dose activity change, negative = cytotoxicity, hits mostly inhibitors | 4.3% of 94,000 active; further: nearly all actives have a fitted effect of over 55% in size
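Mouse fibroblast NIH 3T3 cells, 400 per well, received compound via pintool and were incubated for 48 or 72 hr prior to CellTiter-Glo ATP luminescence measurement.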
* = called active by the depositor; i = inactive; ? = inconclusive; . = no result shown; [ ] = remark or other dose. Most compounds without a hit are left out; they make up all but 11% or so of the library. Unless noted, the call rests on the fitted dose curve; in most records, active means well fitted curve in the direction sought with a large enough effect; inconclusive means small, poorly fitted or top-dose-only effect, or another doubt; inactive means no such curve, though single readings can be large; an effect the other way counts as inactive or inconclusive. On the % scale 0 is the no-effect control and ±100 the full control effect; potency means the concentration at half of the fitted maximal effect.

SMILES	HEK293 tox	hNpr1 antagonist	Luciferase inh	3T3 cytotox
CC(C)c1ccccc1OCC(=O)c1ccc2c(c1)N(CC(=O)N1CCCC1)C(=O)CO2	39.8µM*	-1.9%	i	-5.1%
COCCOc1ccc2c(n1)CCN(C(=O)NCCC(C)C)C2	-15.0%	4.3%	14.1µM*	-20.0%
Fc1ccccc1CNc1cc(Cl)nc2ccnn12	35.5µM*	?	i	?
CC(C)NC(=O)N1CCN(c2nccc(Nc3ccccc3Cl)n2)CC1	?	.	.	35.5µM*
O=C1Cc2c(-c3cccc(C(F)(F)F)c3)n[nH]c2CN1CCc1ccncc1	89.1µM*	3.2%[70.6 µM]	i	?
COc1ccc(-c2ccnc3nc(CCc4ccc(OC)c(OC)c4)nn23)c(F)c1	44.7µM*	-19.2%	i	-28.9%
COc1cc(OC)cc(C(=O)N2CCC(Cc3nc(-c4cccc(OC)c4)no3)CC2)c1	44.7µM*	?	i	?
Cc1ccc([S+](=O)([O-])N2CCC(N3C(=O)c4c(c(C)nn4-c4ccccc4)C3C)CC2)cc1 (stereo not given)	-21.0%	.	.	-27.6%
O=C(Cc1ccc(OC(F)(F)F)cc1)N1CCC(c2n[nH]c(=O)n2-c2ccccc2)CC1	3.9%	3.1%	i	?
COc1ccccc1-c1cccc(C(=O)N2CCN(C(C)=O)CC2)c1	-20.2%[172 µM]	.	.	-27.5%[138 µM]
COc1cc(F)ccc1-c1cnc2n[nH]c(-c3ccc4c(c3)OCO4)c2n1	?	-26.3%[70.6 µM]	i	25.1µM*
O=C(Cc1c[nH]c2ncc(-c3cccnc3)cc12)Nc1ccccc1	?	-1.1%[70.6 µM]	i	25.1µM*
Cn1ncc2c(C(=O)NC3CCOC3)cc(-c3ccccc3C(F)(F)F)nc21 (stereo not given)	-7.4%	.	.	?
CN(C)c1ccc2ncc(Nc3ccccc3-c3ccccc3)n2n1	63.1µM*	-6.0%[70.6 µM]	?	28.2µM*
O=C(NCc1cccc(F)c1)c1cnc2c(c1)N(Cc1ccccc1)CCC2	?	-3.6%[70.6 µM]	i	?
COc1cccc(N2C(=O)NC(=NC3CCCCC3)C23CCN(C(=O)c2ccccc2)CC3)c1	-3.6%	.	.	31.6µM*
Cc1cc(C)c(CNC(=O)c2nc(-c3ccc(CO)cc3)cc3c2ccn3C(C)C)c(=O)[nH]1	79.4µM*	3.6%	i	?
O=C(Cc1ccc(F)cc1)N1CCC(C(=O)N2CCC(c3nc4ncccc4[nH]3)CC2)CC1	-1.4%	.	.	-3.6%
Cc1cc(=O)n(CC(=O)Nc2ccc(C)c(C)c2)c(N2CCc3ccccc3C2)n1	?	-12.9%	i	-1.8%
COc1ccc(-c2c(C(=O)NC3CCCCC3)nc3sccn23)cc1	?	.	.	-26.7%
Cc1ccccc1C(=O)N1CCCC(N2C(=O)c3c(c(C)nn3-c3ccccc3)C2C(C)C)C1 (stereo not given)	22.4µM*	.	.	39.8µM*
CC(C)c1ccccc1NC(=O)Cn1cccc1-c1nc(-c2ccc(F)cc2)no1	-2.0%	1.4%	i	-1.5%
O=C([C@@H]1C[C@H](Oc2ccccc2)CN1C(=O)CC1CCCC1)N1CCCC1	i	0.2%	i	31.6µM*
CC1=C[C@@H](CNC(=O)c2ccccn2)[C@H](C(C)C)C[C@H]1CC(=O)N1CCCC1	?	-4.1%[70.6 µM]	i	100µM*
Cc1ccc(C(=O)N2CCCC(N3C(=O)c4c(c(C)nn4-c4ccccc4)C3C(C)C)C2)cc1 (stereo not given)	44.7µM*	.	.	?
SMILES	HEK293 tox	hNpr1 antagonist	Luciferase inh	3T3 cytotox
O=C([C@@H]1C[C@@H](O)[C@H](O)[C@@H]2NC(=S)N(c3ccc(F)cc3)[C@@H]21)N1CCCCC1	-2.3%[172 µM]	2.1%[70.6 µM]	?	-1.2%[138 µM]
O=C(C1CCCN1[S+](=O)([O-])c1ccccc1)N1CCC(N2CCCC2=O)CC1 (stereo not given)	-3.1%	.	.	-17.3%
COc1ccc(CN2C[C@H](O)C[C@H]2c2nc(-c3ccc(C)c(F)c3)no2)cc1	?	7.3%[70.6 µM]	35.5µM*	?
O=C(NCCn1ccn2nc(-c3ccc(F)cc3)cc2c1=O)c1ccc2[nH]ccc2c1	-22.3%	0.0%	11.2µM*	-19.4%
Cc1cc(C)c(CNC(=O)c2nc(-c3ccccc3)cc3c2ccn3C(C)C)c(=O)[nH]1	?	-11.3%[70.6 µM]	i	?
COc1ccc(-c2cnc3[nH]cc(CC(=O)NCc4cccnc4)c3c2)cc1OC	?	-2.2%[70.6 µM]	i	15.8µM*
COc1ccccc1Nc1ccnc(N2CCCC(C(=O)NCc3cccc(F)c3)C2)n1 (stereo not given)	11.2µM*	.	.	12.6µM*
Cc1ccc(OC2(C(=O)NCC3COc4ccccc4O3)CCNCC2)cc1 (stereo not given)	35.5µM*	3.7%	i	31.6µM*
Cc1noc2c(-c3ccc(N4CCOCC4)cc3)cc(-c3ccccc3)nc12	?	2.7%[70.6 µM]	i	?
O=C(C1CCN([S+](=O)([O-])c2cccc(C(F)(F)F)c2)CC1)N1CCC(c2nc3ccncc3[nH]2)C1 (stereo not given)	-6.8%	.	.	-2.9%
Cc1cccc(OCC(=O)N2CCC(Cc3nc(-c4cnccn4)no3)CC2)c1	-23.1%	-2.8%	i	?
COc1ccc(Cl)cc1-c1cc2c(cn1)CN(Cc1cccnc1)CCN2	?	-6.2%[70.6 µM]	i	?
Cc1nc2cccnc2n1CC1CCCN(S(=O)(=O)Cc2ccccc2Cl)C1 (stereo not given)	?	-20.2%	i	?
O=C(C1CCC1)N1CCCCCC1c1nnc(-c2ccccc2)o1 (stereo not given)	?	2.2%	i	?
CN(C)c1ccc2ncc(Nc3ccccc3Cl)n2n1	?	-0.8%[70.6 µM]	i	31.6µM*
COc1cc(OC)cc(C(=O)NC2CCN(c3cc(-c4ccc(F)cc4)[nH]n3)CC2)c1	?	-21.8%	i	35.5µM*
COc1ccc(-c2cc(N3CCCN(C(=O)C4(c5ccc(OC)cc5)CC4)CC3)n[nH]2)cc1	44.7µM*	?	i	?
Cc1cccc(C)c1N1CC(OCc2cccc(C(=O)O)c2)c2ccccc2[S+]1(=O)[O-] (stereo not given)	-4.2%	.	.	?
COCCCNC(=O)C1CCN(C(=O)c2ccc(-c3cncnc3)cc2)CC1	-8.4%	.	.	-12.7%
CCCCc1cc(C[C@H]2CNCC[C@H]2CC(=O)NCc2ccc(F)cc2)no1	?	?	i	?
COc1ccccc1-c1noc(-c2nc(-c3ccc4c(c3)OCO4)no2)n1	-6.5%	1.7%	i	-11.2%
CO[C@H]1CN(C2CCN(C(=O)c3cc(C)n(C)n3)CC2)[C@H]1c1cccnc1	i	.	.	-13.2%
CC(C)NC(=O)c1cnc2c(c1)N(C(=O)Cc1cn(C)c3ccccc13)CCC2	?	2.6%[70.6 µM]	i	?
C=CCCC(=O)N1[C@@H](c2ccccc2)[C@@H](C(=O)OCC)C[C@]12CCCCNC2=O	3.0%	.	.	?
COCC(=O)N1CCCC(C(=O)N2CCC(c3nc4ncccc4[nH]3)C2)C1 (stereo not given)	0.0%	.	.	-20.6%
